Data taken from the supplement of paper PMC3334620.
The full ranking holds about 33,000 sequences; the median of “E-score (-0.5 to 0.5)” is about -0.017, and the highest 2% start at about 0.3. The sample as a whole holds a higher share of the highest values than the screen did.

These sequences were tested against T1, Sut1 (UniProt P53032) (assay: PBM E-score (8-mer binding enrichment) (E-score (-0.5 to 0.5)); higher = stronger / more preferred TF binding). Settings: protein concentration: 200 nM; construct: GST-full length.
T1 sequence: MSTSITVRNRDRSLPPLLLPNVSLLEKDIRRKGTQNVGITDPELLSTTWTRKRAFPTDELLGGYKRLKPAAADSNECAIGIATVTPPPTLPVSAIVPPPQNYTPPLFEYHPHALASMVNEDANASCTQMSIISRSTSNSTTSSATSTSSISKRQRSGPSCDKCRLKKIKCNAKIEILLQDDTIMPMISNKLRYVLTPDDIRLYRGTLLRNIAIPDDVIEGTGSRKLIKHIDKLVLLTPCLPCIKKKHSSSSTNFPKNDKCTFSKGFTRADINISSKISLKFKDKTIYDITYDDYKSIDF
How it was run: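 Full-length yeast transcription factors or their DNA-binding domains, GST-tagged and expressed with PURExpress, were applied at about 100-200 nM to universal all-10-mer Agilent arrays. These arrays had been made double-stranded by primer extension on fresh or once-stripped slides. Detection used fluorescent anti-GST, normalisation used masliner, and E-scores for ungapped eight-base words pooled with reverse complements came from the Universal PBM Analysis Suite.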

Row | Sequence | PBM E-score
1 | CATATTAA | 0.183
2 | ATAAGTCG | 0.0862
3 | CTCTATAA | 0.186
4 | AGGATTTG | 0.0444
5 | CTATTGGC | -0.227
6 | GCATCGGA | 0.348
7 | GGGTTAAC | 0.0764
8 | AAACAAAA | 0.197
9 | CCTTCACC | -0.231
10 | ATTATAAG | 0.193
11 | GACACGGA | 0.296
12 | CACTAAGG | -0.146
13 | CCGCACGC | -0.237
14 | AGTCCGTG | 0.431
15 | CGACTTAA | 0.00564
16 | GATCCGGC | 0.0532
17 | TTATCCAA | 0.3
18 | TAATGATA | 0.317
19 | ATCCCGGA | 0.328
20 | ATAGTGGG | -0.0539
21 | GGTATGAA | 0.114
22 | GGAACCTA | -0.00606
23 | ACGTCCGG | 0.101
24 | AGTCCGCC | 0.375
25 | GCCCCGAA | 0.184

Row | Sequence | PBM E-score
26 | AGTCAGCA | -0.0199
27 | AGAGGGGG | -0.322
28 | ATTCCGTA | 0.296
29 | CGGTGCAA | -0.00847
30 | GGCCGAGA | 0.0849
31 | GAACAGAC | 0.0707
32 | CGCTGTAA | 0.00093
33 | AATGTCCG | 0.447
34 | CGCCGGGA | -0.203
35 | ATCAACTC | -0.0768
36 | GGGAGATA | -0.144
37 | AGATTAAA | 0.324
38 | CCGACCCA | 0.0491
39 | ATTTTGTA | 0.318
40 | ACGCTATA | -0.103
41 | CCGCGGAG | 0.308
42 | ACACCGGA | 0.343
43 | GGATAGCC | 0.0369
44 | ATACGGAT | 0.0822
45 | CGACGAAA | 0.0757
46 | AAGGAGTG | -0.0821
47 | CTAGGCTC | -0.149
48 | CTGGTTCA | -0.0784
49 | ACGGAACA | 0.229
50 | GTAAGAAC | 0.215

Row | Sequence | PBM E-score
51 | GTCACAAC | -0.0323
52 | AAAGATTA | 0.306
53 | CTGCCAAA | -0.0297
54 | ACAGATAT | 0.0244
55 | AACTCTGT | -0.0734
56 | CCCCGGAG | 0.454
57 | ATCTTATC | 0.154
58 | GGAGCGTA | 0.0804
59 | GTATAAAC | 0.227
60 | ATCGCTGC | -0.111
61 | CCGCCGGA | 0.223
62 | ACCAAACC | 0.0288
63 | AGCCCGTG | -0.224
64 | GGGACTAA | -0.0778
65 | AATTTACC | 0.143
66 | AGGCTACG | -0.345
67 | AGAAATGC | 0.048
68 | TGTCTCAA | -0.115
69 | ATAGTCCC | -0.206
70 | ATTATAAA | 0.275
71 | AGTCCGAA | 0.49
72 | GAGTGATA | 0.13
73 | GGAAATTA | 0.286
74 | AATTCGGG | 0.17
75 | ATCGGATC | -0.00393

Row | Sequence | PBM E-score
76 | AGCGCACC | -0.0534
77 | GACAACGC | -0.0716
78 | CGATACTA | 0.193
79 | ATTCCGTC | 0.143
80 | CGCCGGCC | -0.0583
81 | GAATATGC | 0.0981
82 | ATGAACTA | 0.216
83 | GCTTCCGA | 0.303
84 | GCATACAA | 0.0888
85 | GGCCGACA | -0.0715
86 | AGAATCCG | 0.00193
87 | ATACATTA | 0.234
88 | GCAACGGC | -0.0987
89 | AAAATTTT | 0.236
90 | GCTCCCTA | -0.123
91 | ATGCCGGA | 0.325
92 | AAGTTCTA | 0.0927
93 | CCGCTCAA | -0.078
94 | TTACGTAA | -0.0108
95 | GCCTGGAC | -0.336
96 | TGTCCAAA | 0.124
97 | ACCGGATC | 0.0878
98 | AGAATTGG | 0.13
99 | ATTTTATG | 0.13
100 | AAACCCCG | 0.441

Row | Sequence | PBM E-score
101 | AATCCGTG | -0.153
102 | TAGTCCAA | -0.01
103 | CGACTCCA | -0.132
104 | ATTGTCCG | 0.359
105 | GTTTTAAA | 0.296
106 | ATTTCGAG | 0.164
107 | CGGACCTC | 0.411
108 | GCAAGAGA | -0.196
109 | GAACCGGC | -0.0738
110 | ACCCCGAC | 0.273
111 | ATAGTCCA | 0.0136
112 | TATCCGGA | 0.39
113 | CACCGGCG | 0.117
114 | AGTCCGTC | 0.424
115 | AACAATAT | 0.331
116 | TATAAATA | 0.343
117 | ATACTGGA | 0.122
118 | AGATTGCC | -0.043
119 | GCTCCGCC | 0.0486
120 | CTTAATAA | 0.217
121 | ACGCACTA | -0.0472
122 | ACGGACCG | -0.0134
123 | AGCCGGCG | -0.0364
124 | GAGTGAAC | -0.111
125 | AGAAATTC | 0.126

Row | Sequence | PBM E-score
126 | AGTTTTAA | 0.341
127 | GCCCCGGA | 0.29
128 | ACAGTCTC | -0.112
129 | AATTTAAC | 0.255
130 | CTGCTTGA | -0.153
131 | AAAAACAA | 0.316
132 | GATGAAGC | -0.0232
133 | AGTAATAG | 0.063
134 | AATTATAG | 0.257
135 | ATCCTCCA | -0.0869
136 | TCCATGAA | 0.131
137 | GAAAAACA | 0.125
138 | ATAGCCCC | -0.325
139 | ATCCGAGA | 0.198
140 | GAATTCAC | 0.0262
141 | AGGACTTA | -0.0276
142 | GCTTTTTA | 0.161
143 | GGTTAACA | 0.0261
144 | ATACGGAA | 0.348
145 | GATAAAAA | 0.263
146 | GACCGGGA | -0.0471
147 | CATCTGCG | -0.0835
148 | CGTCCGAC | -0.14
149 | ATAAAGAT | 0.328
150 | ACTCCCAT | -0.0456

Row | Sequence | PBM E-score
151 | ATAAAGAA | 0.19
152 | AAATAATG | 0.297
153 | GCCGGAAA | 0.244
154 | CACCGGAC | 0.409
155 | AATATATG | 0.242
156 | ATATGCAG | -0.134
157 | CAGCAAAG | -0.0349
158 | TTCGCAAA | 0.303
159 | GAGAATGC | 0.0169
160 | ATTGAATC | 0.00919
161 | AAATTAAC | 0.236
162 | GGTCCGAC | 0.24
163 | CTCCGGCC | 0.376
164 | CTTTTATC | 0.26
165 | TGCTTCAA | 0.0485
166 | ATTCGGCC | -0.0211
167 | GTTCCGGA | 0.342
168 | TAACTTAA | 0.246
169 | CATAGGGG | -0.348
170 | GGGAGTAA | 0.0687
171 | CGGAATAC | 0.325
172 | AAATATGC | 0.054
173 | GGGGGTTA | -0.405
174 | AAACTAAC | 0.27
175 | AGAGTATA | 0.00921
